Screens from PubChem BioAssay.
Most compounds without a hit are left out; they make up all but 4.7% or so of the library.
D3 antag = D3 dopamine receptor (human) antagonism; P35462; D3R cells, DiscoveRx beta-arrestin luminescence, antagonist mode; active compounds read low; max response, negative = inhibition, %; 360,000 tested, 2.5% active; AID 652054; in the data active means max response below about -50%; inconclusive means no clear call, values can overlap the other calls; further: on the % scale 0 is the no-effect control and ±100 the full control effect
Target sequence (P35462 whole entry, looked up): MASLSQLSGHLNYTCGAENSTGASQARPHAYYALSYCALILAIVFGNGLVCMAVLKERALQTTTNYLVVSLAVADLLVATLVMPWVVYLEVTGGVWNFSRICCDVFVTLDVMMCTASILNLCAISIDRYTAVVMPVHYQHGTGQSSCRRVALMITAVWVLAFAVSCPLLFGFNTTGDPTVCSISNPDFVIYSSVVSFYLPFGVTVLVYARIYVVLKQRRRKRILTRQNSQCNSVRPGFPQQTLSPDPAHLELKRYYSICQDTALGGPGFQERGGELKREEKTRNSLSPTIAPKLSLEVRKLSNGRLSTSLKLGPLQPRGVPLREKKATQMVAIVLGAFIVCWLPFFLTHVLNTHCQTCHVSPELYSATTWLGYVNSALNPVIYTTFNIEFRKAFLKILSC
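Cells plated overnight at 1500 cells/well, then exposed to library compounds with dopamine controls for 90 minutes at 37 degrees C. DiscoveRx reagent added for 30–60 minutes at room temperature; luminescence read, quantitative HTS format.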
TGFb inhibitor = TGF-b pathway inhibition; HepG2 CAGA-GFP TGF-b/SMAD3 reporter, GFP fluorescence, 18 h; TGF-beta stimulated, 500 pg/mL final; Potency, µM (doses to about 46.1 µM), for the others: at the highest dose activity, negative = inhibition, hits mostly inhibitors; 410,000 tested, 1.2% active; AID 588855; further: potency means the concentration at half of the fitted maximal effect; on the % scale 0 is the no-effect control and ±100 the full control effect; nearly all actives have a fitted effect of over 65% in size
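HEPG2 CAGA-GFP cells (1000/well, DMEM with 1% FBS) were pre-incubated 2 h at 37 degrees C, given compound by pin tool, then stimulated with TGF-beta at 500 pg/mL final for 18 h before per-cell GFP fluorescence imaging.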
ATXN viability = cell viability loss in ATXN counter-screen | S2 cells (HEK-293 line with an ATXN2-luciferase reporter) viability, CellTiter-Fluor protease fluorescence, 24 h | Potency, µM (series often up to 56.7 µM), most hits filed as cytotoxic | 400,000 tested, 0.49% active | AID 651635; further: potency means the concentration at half of the fitted maximal effect; nearly all actives have a fitted effect of over 40% in size
HepG2 tox = counter-screen for TGF-b inhibitors: cytotoxicity in HepG2 cells | HepG2 CAGA-GFP viability, ATP luminescence, 18 h | Potency, µM (series often up to 46.1 µM), for inactives: top-dose activity change, negative = cytotoxicity, most hits filed as cytotoxic | 410,000 tested, 0.76% active; further: potency means the concentration at half of the fitted maximal effect
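CellTiter-Glo luminescence gave cytotoxicity after 18 hours at 37 degrees C. The cells were HepG2 CAGA-GFP in 1% FBS DMEM, stimulated with 500 pg/mL TGF-beta after compound addition. %Activity was normalised to no-cell wells (complete cell-killing) and DMSO (no toxicity), and curves were fitted and classified.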
ATXN2 expr inh = inhibitors of ATXN2 expression; AID 1745845; HEK-293 ATXN2-luciferase reporter, luminescence, 24 h; Potency, µM (series often up to 57 µM), without a hit: at the highest dose activity change, negative = inhibition, hits mostly inhibitors; 360,000 tested, 0.72% active; further: potency means the concentration at half of the fitted maximal effect; on the % scale 0 is the no-effect control and ±100 the full control effect; nearly all actives have a fitted effect of over 55% in size
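ATXN2-luciferase reporter cells (luciferase flanked by upstream and downstream ATXN2 gene portions) were treated 24 h at 37 °C with compounds at up to 57 uM. SteadyGlo luminescence gave expression; GF-AFC fluorescence gave viability.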
DRD3 agonist = agonists of human D3 dopamine receptor. 410,000 tested, 0.58% active. P35462. max activation, %. D3R DiscoveRx beta-arrestin cells, luminescence, 90 min; in the data active means max activation above about 30%; further: 0% is about no effect
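Cells at 1500/well, incubated overnight, then treated with pinned compounds (dopamine as control) for 90 min at 37 degrees C. DiscoveRx reagent added for 30 - 60 minutes at room temperature; luminescence read.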
An asterisk follows results filed as active; i = inactive; ? = inconclusive; nt = no result given. Unless noted, the call rests on the fitted dose curve; in most records, active means well fitted curve in the direction sought with a large enough effect; inconclusive means small, poorly fitted or top-dose-only effect, or another doubt; inactive means no such curve, though single readings can be large; an effect the other way counts as inactive or inconclusive.

SMILES	D3 antag	TGFb inhibitor	ATXN viability	HepG2 tox	ATXN2 expr inh	DRD3 agonist
COc1ccc(C)cc1NC(=O)CCNS(=O)(=O)c1cccc2nonc12	6	-14%	i	9%	2%	3
CN(C)C(=O)COc1ccccc1C(=O)OCC(=O)N(CCC#N)c1ccccc1	nt	-10%	nt	-6%	nt	nt
O=C(COC(=O)c1ccccc1F)Nc1cccnc1Cl	-3	-2%	i	6%	37%	39*
CC1=C(C(N)=O)C(c2ccccc2F)n2nc(-c3ccc(Cl)cc3)nc2N1 (stereo unspecified)	nt	-2%	i	-35%	5%	8
CCN(c1ccccc1)S(=O)(=O)c1ccc(NC(=O)c2cc(=O)c3cc(C)c(C)cc3o2)cc1	nt	-1%	i	15%	12%	5
CC(=O)Nc1ccc(S(=O)(=O)N(CCCN2CCOCC2)Cc2cccs2)cc1	-20	-17%	i	-5%	-17%	-10
Cc1ccc(-c2csc3nc4cc(C(N)=O)ccc4c(=O)n23)cc1	-61*	10%	i	-12%	-16%	1
COC(=O)c1ccccc1Nc1ccccc1	1	0%	?	-2%	-5%	2
O=C(Nc1ccccc1)c1ccc(S(=O)(=O)NCc2cccnc2)cc1	-12	-19%	i	6%	-19%	-6
CC(C(=O)N1CCc2ccccc21)N1CCc2ccccc2C1 (stereo unspecified)	-86*	-6%	i	-27%	-15%	-7
CCC(C(=O)NC(C)(C)C)n1c(-c2ccc(C)cc2)nc2ccccc21 (stereo unspecified)	0	nt	nt	nt	nt	53*
O=C(NC1=C(NC2CCS(=O)(=O)C2)C(=O)c2ccccc2C1=O)c1ccccc1 (stereo unspecified)	?	?	30µM*	-117%	?	-17
O=Cc1cn(-c2ccccc2)nc1-c1ccc(F)cc1	-2	-2%	i	-13%	nt	-2
O=C(O)/C=C/C(=O)N1CCN(c2cccc(Cl)c2)CC1	-60*	-21%	i	-4%	-21%	-17
Oc1c(CNc2ccccc2)cc(COCc2ccccc2)c2cccnc12	nt	?	i	-10%	?	nt
Cc1cccc2sc(N(Cc3cccnc3)C(=O)CCS(=O)(=O)c3ccccc3)nc12	nt	11µM*	nt	20µM*	nt	-15
Cc1onc(-c2c(F)cccc2Cl)c1C(=O)O/N=C(\N)c1ccc([N+](=O)[O-])o1	8	?	i	-43%	-10%	33*
ONC(=Nc1cccc(C(F)(F)F)c1)c1cccnc1	-63*	21%	i	-5%	-34%	-2
CC(C)[C@H](NC(=O)OCc1ccccc1)C(=O)NC(C=O)Cc1ccccc1 (stereo partly specified)	14	7%	i	3%	0%	11
CCOC(=O)C1=CC[C@@H](c2ccccc2)N(S(=O)(=O)c2ccc(C)cc2)[C@H]1C	?	?	i	22µM*	-3%	-10
Cc1cc(Cl)c(OCCOCCN2CCC(C)CC2)c(Br)c1	-56*	5%	i	-36%	-10%	-29
Oc1ccccc1C1C=C(c2ccc3c(c2)OCO3)NC(c2cccc(Cl)c2)N1 (stereo unspecified)	nt	?	nt	-39%	nt	nt
CN(C)c1ccc(Nc2nc(N)c3ccccc3n2)cc1	-25	-2%	i	13µM*	5µM*	-1
Cc1ccc(NC(=S)c2nc3ccccc3[nH]2)c(C)c1	0	-19%	i	-23%	82%	5
CC(C)(C)NC(=O)C(c1ccc(-c2ccccc2)cc1)N(C[C@H]1CC[C@@H]([C@@H]2CC[C@H](CO)O2)O1)C(=O)c1ccc2ccccc2c1 (stereo partly specified)	-7	?	20µM*	-89%	?	-21
SMILES	D3 antag	TGFb inhibitor	ATXN viability	HepG2 tox	ATXN2 expr inh	DRD3 agonist
Cc1ccsc1C(=O)N/N=C/c1ccc2c(c1)OCO2	-15	-18%	i	5.6µM*	43%	-6
O=C(/C=C/c1cccc([N+](=O)[O-])c1)c1ccco1	?	-26%	?	-45%	-33%	-13
Cn1cc(CN2CCCC(C(=O)Nc3ccc(-c4cccc(F)c4)cc3)C2)cn1 (stereo unspecified)	0	?	32µM*	-99%	nt	-7
Cc1sc2nc(C3CC3)nc(SCC(=O)N3CC(=O)Nc4ccccc43)c2c1C	34	-2%	i	-57%	-10%	8
CCc1nn2c(=O)c(S(=O)(=O)Nc3ccc(Cl)cc3)c(C)nc2s1	9	18%	i	27%	-11%	2
O=C(NNc1ncc(C(F)(F)F)cc1Cl)c1c(Cl)cccc1Cl	-70*	?	i	-14%	?	-9
CCCCNC1=CC(=O)C(=O)c2ccccc21	-23	3.5µM*	?	7.1µM*	nt	-1
Cc1nn(C)cc1CNc1nc(C)c(-c2ccn(CC3COc4ccccc4O3)n2)s1 (stereo unspecified)	nt	nt	i	nt	nt	nt
O=c1/c(=C/c2ccco2)sc2n1CN(c1ccccc1)CN=2	-17	12%	i	-2%	4%	-7
COc1ccc(-c2noc(CNS(=O)(=O)c3ccc(NC(C)=O)cc3)n2)cc1	1	2%	i	4%	-8%	-1
CC(=O)CS(=O)(=O)c1ccc(Oc2ccc(S(=O)(=O)CC(C)=O)cc2)cc1	28	20%	?	4%	-23%	1
CCNC(=O)C1(C)CCCN1C(=O)c1ccc2c(c1)OCO2 (stereo unspecified)	6	-7%	i	-40%	7%	87*
CN(C)CCNC(=O)C12CC3(C)CC(C)(CC(C)(C3)C1)C2	-52*	0%	i	-3%	-15%	7
CN1CCN(C(=O)CN(Cc2ccc(Cl)cc2)S(C)(=O)=O)CC1	-10	-6%	i	9%	-3%	7
O=[N+]([O-])/C=C\c1ccc(N2CCCC2)c(F)c1	10	11µM*	?	-35%	?	-10
COc1cccc(NC(=O)CCN2CCN(c3ccccc3F)CC2)c1	?	-8%	i	8%	?	39*
c1ccc([C@@H]2CN3CCSC3=N2)cc1	nt	nt	i	nt	nt	nt
